# From the supplement of paper PMC12494721
# Where a name gives a salt, the structure may show the parent alone.
# How the values were obtained:
# Conditions in all cases: incubation time: 27 h, anaerobic, 37 °C;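 for the amine columns active = adjusted P below 0.05 in both replicates with a change the same way and a mean fold change under 0.8 or over 1.25; inactive = the rest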
# [1] = tested on: Clostridium sporogenes DSM 1664; assay: growth (OD595) fold change vs plate DMSO controls (fold change (ratio)); higher = more growth
# Summary of the method: (§1)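 After 27 h at 37 °C under anaerobic conditions, 96-well cultures in mGAM were shaken and read at 595 nm. The readings were blank-subtracted, corrected for compound background using 20 µM compound solutions in water, and converted to OD with a calibration factor of 5. Growth is defined as the fold change over the median of DMSO controls on each plate. Fold changes above 1.5 were set to NA, and each value is the mean of 2 biological replicates.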
# Escherichia coli IAI1 [2] = assay: as above
# Summary of the method: as §1
# [3] = tested on: Klebsiella aerogenes DSM 30053; assay: as above
# Summary of the method: as §1
# [4] = tested on: Ruminococcus gnavus DSM 108212; assay: as above
# Summary of the method: as §1
# [5] = tested on: Klebsiella aerogenes DSM 30053; assay: fold change of Histamine concentration vs plate DMSO controls (fold change (ratio)); higher = more amine produced, active = hit call of the paper (significant change in both replicates, either direction)
# Summary of the method: (§2)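 Amines were quantified by LC–triple-quadrupole MS in dynamic MRM mode against external calibration curves, with drift correction within each batch. The samples were whole anaerobic mGAM cultures of four gut bacterial strains, grown for 27 h at 37 °C in 80 µL wells and extracted with cold acetonitrile/methanol with 0.1% formic acid, then centrifuged. Values are reported as fold change over DMSO controls on the same plate. The mean of 2 biological replicates is given.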
# [6] = tested on: Clostridium sporogenes DSM 1664; assay: fold change of Tryptamine concentration vs plate DMSO controls (fold change (ratio)); higher = more amine produced, active = hit call of the paper (significant change in both replicates, either direction)
# Summary of the method: as §2
# [7] = tested on: Ruminococcus gnavus DSM 108212; assay: as above
# Summary of the method: as §2
# Escherichia coli IAI1 [8] = assay: fold change of Putrescine concentration vs plate DMSO controls (fold change (ratio)); higher = more amine produced, active = hit call of the paper (significant change in both replicates, either direction)
# Summary of the method: as §2
# [9] = tested on: Klebsiella aerogenes DSM 30053; assay: as above
# Summary of the method: as §2
# Escherichia coli IAI1 [10] = assay: fold change of Cadaverine concentration vs plate DMSO controls (fold change (ratio)); higher = more amine produced, active = hit call of the paper (significant change in both replicates, either direction)
# Summary of the method: as §2
# [11] = tested on: Klebsiella aerogenes DSM 30053; assay: as above
# Summary of the method: as §2
# [12] = tested on: Ruminococcus gnavus DSM 108212; assay: fold change of 2-Phenylethylamine concentration vs plate DMSO controls (fold change (ratio)); higher = more amine produced, active = hit call of the paper (significant change in both replicates, either direction)
# Summary of the method: as §2
Structure (SMILES),growth [1],growth (Escherichia coli IAI1 [2]),growth [3],growth [4],fold change of Histamine concentration [5],fold change of Tryptamine concentration [6],fold change of Tryptamine concentration [7],fold change of Putrescine concentration (Escherichia coli IAI1 [8]),fold change of Putrescine concentration [9],fold change of Cadaverine concentration (Escherichia coli IAI1 [10]),fold change of Cadaverine concentration [11],fold change of 2-Phenylethylamine concentration [12]
CCOc1cc(N)c(Cl)cc1C(=O)NCC1CN(Cc2ccc(F)cc2)CCO1 (stereo not given) [Mosapride] (20 µM),1.14,0.963,0.978,1.08,1.05 (inactive),1.03 (inactive),0.938 (inactive),0.985 (inactive),1.02 (inactive),0.998 (inactive),0.992 (inactive),0.936 (inactive)
Nc1ccn([C@@H]2O[C@H](CO)[C@@H](O)[C@@H]2O)c(=O)n1 [Cytarabine] (20 µM),0.956,1.03,1.03,0.571,0.975 (inactive),0.967 (inactive),0.63 (active),0.953 (inactive),1.02 (inactive),1.32 (active),1.01 (inactive),0.69 (active)
CC(C)(C)NC[C@H](O)COc1cccc2c1CCCC2=O [(-) Levobunolol hydrochloride] (20 µM),0.999,0.973,0.98,0.872,1.06 (inactive),1 (inactive),0.916 (inactive),1.04 (inactive),1.03 (inactive),0.996 (inactive),1 (inactive),0.866 (inactive)
Nc1ccccc1S(N)(=O)=O [o-Sulfanilamide] (20 µM),0.883,1.01,1.01,1,1.02 (inactive),0.958 (inactive),0.928 (inactive),1.03 (inactive),1.01 (inactive),1 (inactive),1 (inactive),0.905 (inactive)
CC(C)NCC(O)COc1cccc2[nH]c3ccccc3c12 (stereo not given) [Carazolol] (20 µM),0.738,1,0.956,1.12,1.06 (inactive),0.732 (inactive),1.07 (inactive),0.922 (inactive),0.966 (inactive),0.889 (inactive),0.992 (inactive),1.14 (inactive)
CC(C)=CCOc1ccc(/C=C/C(=O)c2ccc(OCC=C(C)C)cc2OCC(=O)O)cc1 [Sofalcone] (20 µM),0.713,0.964,0.98,0.927,1 (inactive),0.425 (active),0.669 (active),1.01 (inactive),1 (inactive),1.03 (inactive),0.992 (inactive),0.689 (inactive)
CO[C@@H]1[C@@H](O[C@@H]2O[C@H](C)[C@@H](O[C@H]3C[C@@](C)(O)[C@@H](OC(=O)CC(C)C)[C@H](C)O3)[C@H](N(C)C)[C@H]2O)[C@@H](CC=O)C[C@@H](C)[C@@H](O)/C=C/C=C/C[C@@H](C)OC(=O)C[C@H]1OC(C)=O [Josamycin] (20 µM),0.00305,0.881,0.953,0.124,0.572 (inactive),0.0546 (active),0.135 (active),0.708 (inactive),1.08 (inactive),1.34 (active),1.06 (inactive),0.116 (active)
Nc1nc(O)c2ncn(CCC(CO)CO)c2n1 [Penciclovir] (20 µM),1.11,1.12,1.06,1.14,0.824 (inactive),1.07 (inactive),1.08 (inactive),1.08 (inactive),0.962 (inactive),0.996 (inactive),1.02 (inactive),1.12 (inactive)
CC(C)(C)NC[C@H](O)COc1nsnc1N1CCOCC1 [Timolol maleate salt] (20 µM),1,1.03,1.02,1.01,1.04 (inactive),1.03 (inactive),0.991 (inactive),1.12 (inactive),1.01 (inactive),1.02 (inactive),1 (inactive),0.997 (inactive)
CCCCc1oc2ccccc2c1C(=O)c1cc(I)c(OCCN(CC)CC)c(I)c1 [Amiodarone hydrochloride] (20 µM),1.17,1.02,0.991,0.65,1.06 (inactive),1.1 (inactive),0.75 (active),0.96 (inactive),1.02 (inactive),1.04 (inactive),0.985 (inactive),0.89 (inactive)
C=CC1=C(C(=O)O)N2C(=O)[C@@H](NC(=O)/C(=N\OCC(=O)O)c3csc(N)n3)[C@H]2SC1 [Cefixime] (20 µM),0.286,0.0263,1.12,–,0.931 (inactive),0.826 (inactive),0.964 (inactive),0.484 (active),1.03 (inactive),2.08 (active),1.05 (inactive),0.932 (inactive)
CC(C)(O/N=C(\C(=O)N[C@@H]1C(=O)N2C(C(=O)[O-])=C(C[n+]3ccccc3)CS[C@H]12)c1csc(N)n1)C(=O)O [Ceftazidime pentahydrate] (20 µM),0.781,0.132,0.595,–,1.18 (inactive),1.04 (inactive),0.877 (inactive),2.08 (active),0.905 (inactive),2.09 (active),1.16 (inactive),0.865 (inactive)
O=C(O)c1cc(=O)c2c(OCC(O)COc3cccc4oc(C(=O)O)cc(=O)c34)cccc2o1 [Cromolyn disodium salt] (20 µM),1.06,1.05,1.02,1.11,0.943 (inactive),0.983 (inactive),1.04 (inactive),0.994 (inactive),0.96 (inactive),0.99 (inactive),0.979 (inactive),1.06 (inactive)
CC(C)(c1cc(Br)c(O)c(Br)c1)c1cc(Br)c(O)c(Br)c1 (20 µM),0,1.04,1.05,–,0.929 (inactive),0.0166 (active),0.366 (active),0.967 (inactive),1.01 (inactive),0.996 (inactive),1.04 (inactive),0.404 (inactive)
Cc1cccc(Nc2ccncc2S(=O)(=O)NC(=O)NC(C)C)c1 [Torsemide] (20 µM),1.09,1.07,1,1.03,1.03 (inactive),1.05 (inactive),1.12 (inactive),1.06 (inactive),0.998 (inactive),0.976 (inactive),0.986 (inactive),1.24 (inactive)
Clc1cc(Cl)c(OCC#CI)cc1Cl [Haloprogin] (20 µM),0.986,0.942,0.967,–,1.01 (inactive),0.977 (inactive),0.777 (inactive),1.09 (inactive),0.953 (inactive),1.04 (inactive),0.987 (inactive),0.861 (inactive)
NCc1ccc(S(N)(=O)=O)cc1 [Mafenide hydrochloride] (20 µM),1.13,1,1.04,0.971,1.08 (inactive),0.888 (inactive),0.773 (inactive),1 (inactive),1.02 (inactive),1.04 (inactive),0.987 (inactive),0.755 (inactive)
C[C@]12CCC3=C4CCC(=O)C=C4CC[C@H]3[C@@H]1CC[C@@]2(O)CC#N [Dienogest] (20 µM),0.815,0.536,0.616,0.67,0.945 (inactive),1.01 (inactive),1.04 (inactive),0.979 (inactive),1 (inactive),0.993 (inactive),1 (inactive),1.02 (inactive)
C[C@@H]1CN(c2c(F)c(N)c3c(=O)c(C(=O)O)cn(C4CC4)c3c2F)C[C@H](C)N1 [Sparfloxacin] (20 µM),0.0221,0.0499,0.286,–,0.286 (active),0.0593 (active),0.763 (active),0.942 (inactive),1.16 (inactive),0.264 (active),0.973 (inactive),0.829 (inactive)
c1ccc(-c2ccc(C(c3ccccc3)n3ccnc3)cc2)cc1 (stereo not given) [Bifonazole] (20 µM),1.27,1.08,1.02,0.817,0.99 (inactive),0.923 (inactive),0.82 (inactive),1.04 (inactive),1.01 (inactive),0.981 (inactive),1 (inactive),0.927 (inactive)
CC1COc2c(N3CCN(C)CC3)c(F)cc3c(=O)c(C(=O)O)cn1c23 (stereo not given) [Ofloxacin] (20 µM),0.0346,0.0388,0.256,–,0.09 (active),0.0354 (active),0.997 (inactive),0.809 (inactive),0.653 (active),0.187 (active),0.961 (inactive),1.06 (inactive)
CCC(C)(C)C(=O)O[C@H]1C[C@@H](C)C=C2C=C[C@H](C)[C@H](CC[C@@H]3C[C@@H](O)CC(=O)O3)[C@H]21 [Simvastatin] (20 µM),1.01,1.05,1.25,–,0.919 (inactive),0.967 (inactive),0.995 (inactive),1 (inactive),1.03 (inactive),1 (inactive),1.03 (inactive),0.991 (inactive)
O=C1CN(/N=C/c2ccc([N+](=O)[O-])o2)C(=O)N1 [Nitrofurantoin] (20 µM),1.01,0.997,0.868,–,1.07 (inactive),0.931 (inactive),0.808 (inactive),0.729 (active),0.962 (inactive),1.81 (active),0.997 (inactive),0.923 (inactive)
Cc1cc(-c2ccccc2)nnc1NCCN1CCOCC1 [Minaprine dihydrochloride] (20 µM),1.21,0.985,0.972,1.16,0.939 (inactive),1.01 (inactive),0.991 (inactive),0.963 (inactive),0.998 (inactive),1.01 (inactive),1 (inactive),0.955 (inactive)
